Where “and” joins values, the source holds several entries; their conditions need not be identical. Equal values may be shown once. The whole screen tested about 5,500 compounds, of which about 2,000 (36%) were called active. Roughly 18% stayed inconclusive and do not appear here. Rule as the data show it: active = normalized growth mostly below about 0.91 (no sharp cut-off); inconclusive = no clear call, values can overlap the other calls; inactive = mostly above about 0.92. The list shows a part of the results.
Assay: chemical genetic growth profiling, strain panel (AID 1159580);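 also: tested at 20 µM; growth read once vehicle control cultures reached saturation at 30 °C; 1 = growth at the plate median or of vehicle wells; lower values mean less growth of the strain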
Details: S. cerevisiae deletion strains, growth OD

Measured: normalized growth

COc1ccc2[nH]cc(CCN)c2c1
inactive: locus YAL013W, strain DEP1, hits give low values 0.982 | locus YAL021C, strain ccr4, hits give low values 1.04 | locus YAL026C, strain drs2, hits give low values 0.987 | locus YAL030W, strain snc1, hits give low values 0.995 | locus YAL040C, strain CLN3, hits give low values 0.967 | locus YBL061C, strain skt5, hits give low values 0.989 | locus YBR009C, strain hhf1, hits give low values 1.02 | locus YBR021W, strain FUR4, hits give low values 0.985 | locus YBR023C, strain chs3, hits give low values 1 | locus YBR171W, strain sec66, hits give low values 0.993 | locus YBR229C, strain ROT2, hits give low values 0.95 | locus YBR231C, strain swc5, hits give low values 0.986 | locus YBR279W, strain paf1, hits give low values 0.995 | locus YCL011C, strain gbp2, hits give low values 1.01 | locus YCL016C, strain dcc1, hits give low values 1.02 | locus YCL029C, strain bik1, hits give low values 0.998 | locus YCL061C, strain MRC1 (second series), hits give low values 1 | locus YCL061C, strain MRC1, hits give low values 0.998 | locus YCL069W, strain vba3, hits give low values 0.992 | locus YCR088W, strain abp1, hits give low values 0.99 | locus YDL005C, strain med2, hits give low values 1.02 | locus YDL035C, strain GPR1, hits give low values 0.985 | locus YDL040C, strain nat1, hits give low values 0.991 | locus YDL074C, strain BRE1, hits give low values 0.999 | locus YDL101C, strain DUN1, hits give low values 0.989 | locus YDL134C, strain PPH21, hits give low values 0.973 | locus YDL185W, strain tfp1, hits give low values 0.97 | locus YDL192W, strain arf1, hits give low values 0.989 | locus YDR001C, strain nth1, hits give low values 0.989 | locus YDR069C, strain doa4, hits give low values 0.971 | locus YDR101C, strain arx1, hits give low values 0.998 | locus YDR137W, strain rgp1, hits give low values 1.01 | locus YDR150W, strain NUM1, hits give low values 0.963 and 0.992 | locus YDR159W, strain sac3, hits give low values 0.933 | locus YDR162C, strain NBP2, hits give low values 0.945 | locus YDR195W, strain ref2 0.951 | locus YDR297W, strain sur2, hits give low values 0.989 | locus YDR318W, strain mcm21, hits give low values 0.995 | locus YDR334W, strain swr1, hits give low values 0.982 | locus YDR335W, strain msn5, hits give low values 0.995 | locus YDR363W, strain ESC2, hits give low values 0.978 | locus YDR388W, hits give low values 0.986 | locus YDR392W, strain spt3, hits give low values 0.951 | locus YDR502C, strain sam2, hits give low values 0.995 | locus YEL003W, strain gim4, hits give low values 0.986 | locus YEL037C, strain rad23, hits give low values 0.988 | locus YEL061C, strain CIN8 (second series), hits give low values 0.989 | locus YEL061C, strain CIN8, hits give low values 0.977 | locus YER002W, strain NOP16, hits give low values 1.01 | locus YER015W, strain faa2, hits give low values 1 | locus YER016W, strain bim1, hits give low values 0.991 | locus YER110C, hits give low values 0.964 | locus YER111C, strain swi4, hits give low values 1 | locus YER155C, strain BEM2 (second series), hits give low values 0.978 | locus YER155C, strain BEM2, hits give low values 0.993 | locus YER167W, strain BCK2, hits give low values 0.987 | locus YFR010W, strain ubp6, hits give low values 0.979 | locus YGL078C, strain dbp3, hits give low values 0.984 | locus YGL086W, strain mad1, hits give low values 0.966 | locus YGL167C, strain pmr1, hits give low values 0.994 | locus YGL173C, strain kem1, hits give low values 0.997 | locus YGL227W, strain vid30, hits give low values 0.983 | locus YGL240W, strain doc1, hits give low values 0.986 | locus YGL248W, strain PDE1, hits give low values 0.981 | locus YGL253W, strain hxk2, hits give low values 0.974 | locus YGR078C, strain PAC10, hits give low values 0.999 | locus YGR135W, strain pre9, hits give low values 0.989 | locus YGR229C, strain SMI1, hits give low values 1.02 | locus YGR252W, strain gcn5, hits give low values 0.843 | locus YHR013C, strain ard1, hits give low values 0.973 | locus YHR027C, strain rpn1, hits give low values 1 | locus YHR030C, strain SLT2, hits give low values 0.985 | locus YHR079C, strain IRE1 (second series), hits give low values 0.992 | locus YHR094C, strain hxt1, hits give low values 0.984 | locus YHR129C, strain ARP1, hits give low values 0.996 | locus YHR142W, strain chs7, hits give low values 1 | locus YHR200W, strain rpn10, hits give low values 0.991 | locus YIL066C, strain RNR3, hits give low values 0.99 | locus YIL073C, strain SPO22, hits give low values 0.938 | locus YIL125W, strain kgd1, hits give low values 0.975 | locus YIR030C, strain dcg1, hits give low values 0.976 | locus YJL092W, strain hpr5, hits give low values 0.999 | locus YJL095W, strain BCK1 (second series), hits give low values 0.992 | locus YJL095W, strain BCK1, hits give low values 1.04 | locus YJL115W, strain asf1, hits give low values 0.99 | locus YJL129C, strain trk1, hits give low values 0.995 | locus YJL134W, strain LCB3, hits give low values 0.988 | locus YJL154C, strain vps35, hits give low values 0.981 | locus YJL164C, strain tpk1, hits give low values 1.02 | locus YJL166W, strain qcr8, hits give low values 1.01 | locus YJL168C, strain set2, hits give low values 0.999 | locus YJL187C, strain SWE1 (second series), hits give low values 0.993 | locus YJL187C, strain SWE1, hits give low values 1.01
